# Bioassay records deposited in PubChem by National Center for Advancing Translational Sciences (NCATS).
# BAZ2B block – inhibitors of human BAZ2B bromodomain | AID 504333 | AlphaScreen BAZ2B-H3K14Ac peptide displacement | Potency, µM (series often up to 114 µM), most hits filed as inhibitors | 360,000 tested, 4.4% active | Q9UIF8; note: nearly all actives have a fitted effect of over 60% in size
#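 BAZ2B (50 nM) with biotin-H3(5-23)K14Ac peptide (50 nM) in PBS pH 7.4, 0.01% Tween-20, preformed 30 min, then compound 30 min at room temperature; top concentration 110uM. AlphaScreen streptavidin donor/nickel chelate acceptor beads (10 ug/mL final), 20 min dark, signal read.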
# JMJD2A Tudor – JMJD2A Tudor domain (human) inhibition. AID 504339. Potency, µM (highest dose often 114 µM), actives largely listed as inhibitors. AlphaScreen JMJD2A-Tudor / H3K4me3 peptide binding. 390,000 tested, 4.4% active; note: nearly all actives have a fitted effect of over 50% in size
# G9a block – blocks human histone lysine methyltransferase G9a; Q96KQ7; G9a H3K9 monomethylation, AlphaScreen, 2 h; Potency, µM (top dose mostly 102 µM), usual class: inhibitors; 350,000 tested, 8.8% active; AID 504332; note: nearly all actives have a fitted effect of over 75% in size
# Target sequence (Q96KQ7 913-1193 limits assumed): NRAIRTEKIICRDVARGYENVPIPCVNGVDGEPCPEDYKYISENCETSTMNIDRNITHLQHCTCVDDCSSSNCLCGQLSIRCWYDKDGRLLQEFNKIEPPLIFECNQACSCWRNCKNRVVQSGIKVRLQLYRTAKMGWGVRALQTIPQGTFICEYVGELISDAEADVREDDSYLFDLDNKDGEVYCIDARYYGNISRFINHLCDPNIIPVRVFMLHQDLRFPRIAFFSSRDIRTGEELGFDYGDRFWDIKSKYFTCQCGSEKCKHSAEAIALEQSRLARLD
#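 Signal arises when biotinylated H3K9 peptide, once monomethylated, bridges streptavidin donor and antibody-captured acceptor beads. Enzyme at 20 nM was preincubated 15 min with test compounds; peptide 500 nM and SAM 20 uM then reacted for 2 h.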
# CtBP-E1A inh – blocks the CtBP interaction with E1A; AlphaScreen GST-E1A/His-CtBP binding, 1536-well; hits give low values; activity change, % (test concentration not listed); 340,000 tested, 0.49% active; AID 651724; in the data active = activity change below about -65%; inconclusive = mostly about -30% to -63%
#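 GST-E1A and His-tagged CtBP (125 nM each as 5X stock) were preincubated with pin-transferred compound for 2 h at 37 °C in the dark, then glutathione donor and nickel acceptor beads were added for 1 h before AlphaScreen reading.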
# HP1b binding inh – blocks HP1-beta chromodomain binding to methylated histone tails; Potency, µM (top dose mostly 114 µM), actives largely listed as inhibitors; P83916; 390,000 tested, 0.56% active; AlphaScreen HP1-beta / biotin-H3K9me3 peptide binding; AID 540317; note: nearly all actives have a fitted effect of over 70% in size
# Target sequence (P83916 whole entry, looked up): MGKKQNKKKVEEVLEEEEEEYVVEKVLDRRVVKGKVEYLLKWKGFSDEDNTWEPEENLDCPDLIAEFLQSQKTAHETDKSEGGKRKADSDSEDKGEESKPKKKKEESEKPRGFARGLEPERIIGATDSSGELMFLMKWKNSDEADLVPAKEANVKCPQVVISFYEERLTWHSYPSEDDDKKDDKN
#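 HP1-beta protein (50 nM final) preincubated 30 min at room temperature with biotinylated H3(1-18)K9me3 peptide (50 nM) in PBS pH 7.4, 0.01% Tween-20, then compound added for 30 min. AlphaScreen streptavidin donor/nickel chelate acceptor beads (10 ug/mL final), 30 min dark, luminescence read.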
# Six1-Eya2 inh – blocks human Six1 binding to Eya2; activity change, % (no concentration beside the values); AID 651725; AlphaScreen GST-Six1/His-Eya2 binding, biochemical; hits give low values; 360,000 tested, 0.56% active; in the data active = activity change below about -65%; inconclusive = mostly about -30% to -63%
#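 Compounds are tested against tagged Six1 and Eya2 proteins bridged by glutathione donor and nickel acceptor beads; after a one-hour incubation at 37 °C without light, AlphaScreen emission is recorded.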
# Hits are given with their value; - = inactive; ? = inconclusive; . = no result shown; ! = not active in a repeat; [ ] = remark or other dose. Shown are actives, neighbours in structure and some others; about 10% of the full set was active somewhere. Unless noted, calls come from the whole dose curve; as a rule, active = well fitted inhibition curve with a large enough effect; inconclusive = small, poorly fitted or top-dose-only effect; inactive = no such curve, though single readings can be large or run the other way.
SMILES,BAZ2B block,JMJD2A Tudor,G9a block,CtBP-E1A inh,HP1b binding inh,Six1-Eya2 inh
CCc1ccccc1NC(=O)C1(S(=O)(=O)c2ccc(Cl)cc2)CC1,-,-,-,.,-,.
Cn1nnnc1Sc1ncnc2scc(-c3cnc(N)nc3)c12,.,-,.,.,.,.
Cc1nn(C)c2c1c(C(F)(F)F)cc(=O)n2CC(=O)NCCC(C)C,-,-,-,.,-,.
Cc1n[nH]c(=S)n(/N=C/c2ccccn2)c1=O,?,2.82µM,?,-86.9,-,-78.9
Cc1ccc(Nc2ncc(C(=O)Nc3ccc(F)cc3F)c3ccccc23)cc1Cl,-,-,-,.,-,.
CCC(C)NC(=S)N1CCN(C)CC1 (stereo not given),-,?,39.8µM,.,?,-
Cc1cc(OCC(=O)OCC(=O)N(C)c2c(N)n(Cc3ccccc3)c(=O)[nH]c2=O)ccc1Cl,-,-,6.3µM,-,-,-
Cc1cc(=O)[nH]c(NN=C2CCCCC2C)n1 (stereo not given),.,0.89µM,.,-,-,-
COc1ccc(NC(=O)c2ccc(NC(=O)CN3CCN(c4ccccc4)CC3)cc2)cc1,.,-,.,-,-,-
CCC(=O)N1CCc2cc(S(=O)(=O)NC(C(=O)NCCc3ccc(Cl)cc3)C(C)C)ccc21 (stereo not given),.,-,-,.,-,.
NC(=O)CC(NC(=O)c1ccc(Br)cc1)c1ccc(N2CCN(c3ccc(F)cc3)CC2)c([N+](=O)[O-])c1 (stereo not given),-,-,-[12.7 µM],-,-,-
COc1cc(/C=C/C(C)=NNc2ccccc2)ccc1O,.,50µM,.,-,?,-
CC(C)c1ccc(O)c(NC(=O)c2ncn[nH]2)c1,?,-,.,-,-,-
COc1ccc(OC)c(CNC(=O)c2cnc(N(C)C)nc2)c1,-,-,-,.,-,.
Cc1c(Cl)c([N+](=O)[O-])nn1CC(=O)N1CCN(C23CC4CC(CC(C4)C2)C3)CC1,-,-,45µM,-,-,-
Cc1cccc(-c2nnc(SCc3nc4ccccc4[nH]3)n2Cc2ccco2)c1,-,-,50.1µM,-,-,-
COc1ccc(C(CC(=O)NCc2ccccc2)Sc2n[nH]c(-c3ccc(Cl)cc3)n2)cc1 (stereo not given),-,-,25µM,.,-,-
CCOc1ccc(C(c2c(O)cc(C)n(Cc3ccco3)c2=O)N2CCN(c3ccccc3)CC2)cc1 (stereo not given),-,?,?,.,-,.
O=C(Cc1ccccc1)Nc1ccc(N2CCCCC2)cc1,-,-,28µM,-,-,-
O=C(c1cc2c(s1)-c1ccccc1OC2)N1CCN(c2ccccc2)CC1,-,-,1.12µM!,-,-,-
CCOC(=O)N1CCN(C(=O)CCCCn2c(=S)[nH]c3ccsc3c2=O)CC1,-,?,32µM,-,-,-
O=C(O)CN1C(=O)/C(=C\c2cccc(OCc3ccc(Cl)cc3Cl)c2)SC1=S,79.4µM,50.1µM,.,-,?,-
COc1cc(/C=N/NC(=O)c2nc(-c3ccccc3)n(-c3ccccc3)n2)ccc1O,-,-,-,?,-,?
COc1ccc(/C=N/NC(=O)c2nn(-c3ccc(Cl)cc3)c(=O)c3c(N)scc23)cc1,-,-,?,-,-,-
NC(=S)N/N=C1\CC(c2ccc3c(c2)OCCCO3)Oc2ccc(F)cc21 (stereo not given),25µM,?,.,-,-,-
SMILES,BAZ2B block,JMJD2A Tudor,G9a block,CtBP-E1A inh,HP1b binding inh,Six1-Eya2 inh
CC(C)c1ccc(N2C(=O)CSC23C(=O)N(C)c2ccccc23)cc1 (stereo not given),-,-,-,.,-,.
COc1ccc(/C=C(\NC(=O)c2ccccc2)C(=O)OC[C@@H]2CCC[N+]3(C)CCCCC23)cc1OC (stereo not given in full),-,16µM,-,-,?,-
COc1ccc(CC(=O)NCCc2sc(-c3cccc(F)c3)nc2C)cc1,-,-,-,.,-,.
CC1=[N+](C)c2ccc3ccccc3c2C1(C)C,50.1µM,?,8.91µM,-,-,-
COc1ccccc1C(=O)Nc1ccccc1OCc1cc(=O)n2c(C)csc2n1,-,-,-,.,-,.
Cc1ccc(NC(=O)c2cccc3c(=O)c4c([nH]c23)CCCC4)c(C)c1,-,-,?,.,-,.
Cc1cc(N2C(=O)C=CC2=O)c([N+](=O)[O-])cc1C,56µM,6.3µM,1.3µM,?,5.6µM,-
N#Cc1c(C(F)(F)F)cc(-c2cccs2)nc1SCC(=O)Nc1cccc(C(F)(F)F)c1,-,-,-,.,-,.
CCCN1CCN(S(=O)(=O)c2ccc(-n3cnnn3)cc2)CC1,-,-,50.1µM,-,-,-
S=C(c1ccc2c(c1)OCO2)N1CCOCC1,-,-,32µM,-,-,-
Clc1ccc(-c2csc(N/N=C/c3ccc4c(c3)OCO4)n2)cc1,-,-,40µM,-,-,-
Cc1ccc(S(=O)(=O)N(Cc2n[nH]c(=S)n2-c2ccccc2)c2cccc(Cl)c2)cc1,?,-,.,-,-,-
Cn1ncc(Cl)c1C(=O)Nc1cccc(Cl)c1,-,89µM,2.8µM,-,-,-
COc1ccc(OC)c(CNc2ccc(F)c(Cl)c2)c1,?,?,50µM,-,-,-
CCOC(=O)CC(=O)c1[nH]c(C)c(C(=O)OCC)c1C,79.4µM,-,-,-,-,-
COc1cccc(/C=N/NC(=S)Nc2cccc(C(=O)O)c2)c1O,.,15.8µM,39.8µM,-90.7,-,-92.1
CCOc1ccc(CNC(=O)Cn2ncc3c(=O)oc4ccc(C)cc4c32)cc1,-,-,-,.,-,.
CCc1ccc(NC(=O)Cn2cnc3nc4c(cc3c2=O)CCCC4)cc1,-,?,-,.,-,.
ON=C1c2cc(OCCN3CCCCC3)ccc2-c2ccc(OCCN3CCCCC3)cc21,?,?,.,-,-,-
N#Cc1c(NC(=O)c2cc3nc(-c4ccc(Br)cc4)cc(C(F)(F)F)n3n2)sc2c1CCCC2,-,-,10µM,.,-,.
COc1ccc(CNC(=O)c2cnc3sc(N4CCCC4)nn3c2=O)c(OC)c1,-,-,-,.,-,.
COc1ccc(S(=O)(=O)N2CCC(C(=O)NCCC(=O)Nc3cccc(Cl)c3)CC2)cc1,-,16µM,-,-,-,-
Cc1c(NC(=O)CSc2ccc3c(c2)OCCO3)c(=O)n(-c2ccccc2)n1C,-,50µM,-,-,?,-
O=S(=O)(Nc1cccc2cccnc12)C1CC1,.,50µM,.,.,-,.
Cc1nnsc1C(=O)NNc1c(Cl)cccc1Cl,-,-,8.9µM,-,-,-
O=C1c2ccccc2-c2onc3c(N4CCN(CCO)CC4)cc(N4CCN(C(=O)c5ccco5)CC4)c1c23,15.8µM,25.1µM,28.2µM,-75.5,?,?
CN1CCC(N(C)C(=O)Cc2ccccc2[N+](=O)[O-])CC1,-,-,-,-,-,-
CCCC(C)NC(=O)c1c2c(nc3ccccc13)CCC2 (stereo not given),50.1µM,-,-,-,-,-
